The results in this text go back to article PMC7862700, “An all-to-all approach to the identification of sequence-specific readers for epigenetic DNA modifications on cytosine”.

Common to all, as to assay: DAPPL (digital affinity profiling via proximity ligation, sequencing); 10 mM Tris-HCl pH 7.5, 50 mM NaCl, 1 mM DTT, 4% glycerol, room temperature, 30 min; GST-TFs on glutathione beads, 16-mer random dsDNA library, 0.1% formaldehyde crosslink after washing; high values mean tight binding
One assay concerns the target T1, FEV (Homo sapiens, UniProt Q99581 1-238).
T1 sequence: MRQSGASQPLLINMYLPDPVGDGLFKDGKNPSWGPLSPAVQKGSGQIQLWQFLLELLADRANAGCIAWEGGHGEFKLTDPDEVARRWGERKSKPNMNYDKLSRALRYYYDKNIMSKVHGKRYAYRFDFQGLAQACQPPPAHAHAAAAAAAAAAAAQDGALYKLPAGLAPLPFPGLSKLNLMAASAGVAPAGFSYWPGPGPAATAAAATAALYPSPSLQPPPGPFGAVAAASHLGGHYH
The following applies: protein: recombinant; tags: N-terminal GST; dsDNA, one strand shown. The method in brief:
(§1)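 Pools were built from human transcription factors expressed in yeast as GST fusions, captured on glutathione beads and DNA-barcoded, along with a tag-only sample. Incubation with 200 nmole of a 16-mer random double-stranded DNA library lasted 30 min at room temperature in Tris/NaCl/DTT/glycerol buffer, and was followed by washing, 0.1% formaldehyde crosslinking, proximity ligation, PCR amplification and Illumina NextSeq500 sequencing. Binding signal is the quotient of each hexamer's read frequency for a factor and its frequency for the tag-only sample.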

The target of another assay is ETV5 (Homo sapiens, UniProt P41161 1-510). The following applies: protein: recombinant; tags: N-terminal GST; dsDNA, one strand shown. In short, it runs like this: as §1
The next assay deals with HSF1 (Homo sapiens, UniProt Q00613 1-529). The following applies: protein: recombinant; tags: N-terminal GST; chain copies: 3; dsDNA, one strand shown. In short, it runs like this:
as §1

In a further assay the target is T2, SPIC (Homo sapiens, UniProt Q8N5J4 1-248).
T2 sequence: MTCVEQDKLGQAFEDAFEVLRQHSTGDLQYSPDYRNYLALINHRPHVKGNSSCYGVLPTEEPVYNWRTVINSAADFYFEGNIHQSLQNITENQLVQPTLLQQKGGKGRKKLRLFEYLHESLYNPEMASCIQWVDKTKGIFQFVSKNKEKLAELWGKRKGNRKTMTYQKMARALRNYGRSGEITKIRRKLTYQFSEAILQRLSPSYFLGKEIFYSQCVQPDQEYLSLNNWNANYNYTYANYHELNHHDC
The following applies: protein: recombinant; tags: N-terminal GST; dsDNA, one strand shown. The method in brief:
as §1

The next assay addresses ELF4 (Homo sapiens, UniProt Q99607 1-663). To be noted: protein: recombinant; tags: N-terminal GST; dsDNA, one strand shown. In short, it runs like this:
as §1

The target of another assay is T3, ELK4 (Homo sapiens, UniProt P28324-2 1-405).
T3 sequence: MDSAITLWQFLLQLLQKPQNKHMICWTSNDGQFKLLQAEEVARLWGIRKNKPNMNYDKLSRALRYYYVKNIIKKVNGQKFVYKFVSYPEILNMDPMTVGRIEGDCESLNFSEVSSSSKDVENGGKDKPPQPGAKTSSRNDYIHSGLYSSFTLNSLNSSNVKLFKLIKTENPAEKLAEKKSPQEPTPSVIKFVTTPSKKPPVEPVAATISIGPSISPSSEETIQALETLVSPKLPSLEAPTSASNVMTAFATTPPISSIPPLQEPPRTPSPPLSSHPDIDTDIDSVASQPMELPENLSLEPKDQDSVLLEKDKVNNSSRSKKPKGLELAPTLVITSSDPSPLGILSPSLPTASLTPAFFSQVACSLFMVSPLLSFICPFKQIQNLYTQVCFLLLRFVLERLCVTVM
The following applies: protein: recombinant; tags: N-terminal GST; dsDNA, one strand shown. In short, it runs like this:
as §1

The next assay has as its target T4, ETV2 (Homo sapiens, UniProt O00321 1-342).
T4 sequence: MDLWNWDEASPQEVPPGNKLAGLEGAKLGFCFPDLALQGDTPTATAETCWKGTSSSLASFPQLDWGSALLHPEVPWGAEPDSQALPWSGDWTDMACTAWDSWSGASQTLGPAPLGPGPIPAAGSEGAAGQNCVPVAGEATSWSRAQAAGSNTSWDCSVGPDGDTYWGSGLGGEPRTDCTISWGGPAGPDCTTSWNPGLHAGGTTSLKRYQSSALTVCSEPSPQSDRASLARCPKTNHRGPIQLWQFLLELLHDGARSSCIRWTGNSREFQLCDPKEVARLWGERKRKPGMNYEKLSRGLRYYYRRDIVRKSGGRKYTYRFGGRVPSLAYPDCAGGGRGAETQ
To be noted: protein: recombinant; tags: N-terminal GST; dsDNA, one strand shown. In short, it runs like this:
as §1

The target of the next assay is T5, ELF3 (Homo sapiens, UniProt P78545 1-371).
T5 sequence: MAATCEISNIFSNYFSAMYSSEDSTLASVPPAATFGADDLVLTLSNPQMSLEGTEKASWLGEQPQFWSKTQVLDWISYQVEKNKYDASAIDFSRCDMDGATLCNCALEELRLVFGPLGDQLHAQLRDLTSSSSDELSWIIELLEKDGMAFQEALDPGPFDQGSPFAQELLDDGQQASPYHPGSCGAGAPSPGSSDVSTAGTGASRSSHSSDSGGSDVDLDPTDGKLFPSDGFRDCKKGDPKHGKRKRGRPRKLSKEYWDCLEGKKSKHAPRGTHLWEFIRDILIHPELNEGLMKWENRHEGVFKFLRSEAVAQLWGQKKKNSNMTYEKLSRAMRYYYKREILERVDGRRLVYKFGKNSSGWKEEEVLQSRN
The following applies: protein: recombinant; tags: N-terminal GST; dsDNA, one strand shown. In short, it runs like this:
as §1

For a further assay, the target named is CRX (Homo sapiens, UniProt O43186 1-299). The following applies: protein: recombinant; tags: N-terminal GST; dsDNA, one strand shown. The method in brief: as §1
The target of another assay is ETV1 (Homo sapiens, UniProt P50549 1-477). The following applies: protein: recombinant; tags: N-terminal GST; dsDNA, one strand shown. In short, it runs like this: as §1
In the next assay the target is T6, ERF (Homo sapiens, UniProt P50548 1-548).
T6 sequence: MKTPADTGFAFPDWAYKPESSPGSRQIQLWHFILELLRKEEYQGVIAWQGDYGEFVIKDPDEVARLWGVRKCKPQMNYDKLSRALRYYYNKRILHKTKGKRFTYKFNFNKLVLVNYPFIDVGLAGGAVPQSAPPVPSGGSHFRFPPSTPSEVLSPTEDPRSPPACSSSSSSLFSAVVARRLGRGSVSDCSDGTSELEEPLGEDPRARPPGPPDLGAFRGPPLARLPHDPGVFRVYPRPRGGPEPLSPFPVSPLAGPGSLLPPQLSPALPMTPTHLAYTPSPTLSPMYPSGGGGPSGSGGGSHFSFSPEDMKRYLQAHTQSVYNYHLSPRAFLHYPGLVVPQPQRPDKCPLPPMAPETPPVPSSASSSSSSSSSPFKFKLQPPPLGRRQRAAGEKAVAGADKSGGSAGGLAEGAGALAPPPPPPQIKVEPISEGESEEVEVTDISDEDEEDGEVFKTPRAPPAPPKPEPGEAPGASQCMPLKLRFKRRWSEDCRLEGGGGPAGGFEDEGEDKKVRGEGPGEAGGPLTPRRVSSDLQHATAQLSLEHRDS
To be noted: protein: recombinant; tags: N-terminal GST; dsDNA, one strand shown. In short, it runs like this: as §1

A further assay concerns the target T7, ETV3L (Homo sapiens, UniProt Q6ZN32 1-361).
T7 sequence: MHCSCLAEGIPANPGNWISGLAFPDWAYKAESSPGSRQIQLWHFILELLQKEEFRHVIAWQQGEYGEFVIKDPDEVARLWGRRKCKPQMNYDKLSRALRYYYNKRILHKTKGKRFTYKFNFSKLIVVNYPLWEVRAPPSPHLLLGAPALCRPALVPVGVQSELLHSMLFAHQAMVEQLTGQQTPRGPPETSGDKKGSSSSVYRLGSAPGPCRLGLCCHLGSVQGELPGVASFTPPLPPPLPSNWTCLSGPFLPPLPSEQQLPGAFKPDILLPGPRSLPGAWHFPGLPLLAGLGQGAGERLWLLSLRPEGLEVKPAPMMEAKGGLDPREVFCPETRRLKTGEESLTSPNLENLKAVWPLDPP
The following applies: protein: recombinant; tags: N-terminal GST; dsDNA, one strand shown. The method in brief: as §1

The target in a further assay is T8, ETS2 (Homo sapiens, UniProt P15036 1-469).
T8 sequence: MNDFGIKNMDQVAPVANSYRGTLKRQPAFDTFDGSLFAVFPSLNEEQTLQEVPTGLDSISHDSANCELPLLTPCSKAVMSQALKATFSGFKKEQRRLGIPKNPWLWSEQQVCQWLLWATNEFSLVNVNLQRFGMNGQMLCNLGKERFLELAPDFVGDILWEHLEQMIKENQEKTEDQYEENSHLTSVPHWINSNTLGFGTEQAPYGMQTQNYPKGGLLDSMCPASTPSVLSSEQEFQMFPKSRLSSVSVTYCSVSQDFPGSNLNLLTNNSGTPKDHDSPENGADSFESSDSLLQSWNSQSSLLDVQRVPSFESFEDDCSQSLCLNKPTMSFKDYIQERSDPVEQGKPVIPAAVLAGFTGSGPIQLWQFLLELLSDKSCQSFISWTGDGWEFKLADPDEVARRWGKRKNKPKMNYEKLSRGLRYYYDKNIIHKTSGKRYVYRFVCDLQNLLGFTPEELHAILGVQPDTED
The following applies: protein: recombinant; tags: N-terminal GST; dsDNA, one strand shown. The method in brief: as §1

Another assay addresses T9, SPDEF (Homo sapiens, UniProt O95238 1-335).
T9 sequence: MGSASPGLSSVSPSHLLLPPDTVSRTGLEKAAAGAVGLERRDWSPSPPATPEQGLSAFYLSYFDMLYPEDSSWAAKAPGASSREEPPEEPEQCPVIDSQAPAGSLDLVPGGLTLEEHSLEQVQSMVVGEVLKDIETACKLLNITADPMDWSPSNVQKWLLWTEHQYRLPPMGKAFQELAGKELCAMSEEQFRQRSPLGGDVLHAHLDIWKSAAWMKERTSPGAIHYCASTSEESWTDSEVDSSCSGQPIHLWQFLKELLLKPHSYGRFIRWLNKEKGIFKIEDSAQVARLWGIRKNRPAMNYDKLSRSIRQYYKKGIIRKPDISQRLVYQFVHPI
The following applies: protein: recombinant; tags: N-terminal GST; dsDNA, one strand shown. In short, it runs like this: as §1

Another assay deals with T10, ETV7 (Homo sapiens, UniProt Q9Y603 1-341).
T10 sequence: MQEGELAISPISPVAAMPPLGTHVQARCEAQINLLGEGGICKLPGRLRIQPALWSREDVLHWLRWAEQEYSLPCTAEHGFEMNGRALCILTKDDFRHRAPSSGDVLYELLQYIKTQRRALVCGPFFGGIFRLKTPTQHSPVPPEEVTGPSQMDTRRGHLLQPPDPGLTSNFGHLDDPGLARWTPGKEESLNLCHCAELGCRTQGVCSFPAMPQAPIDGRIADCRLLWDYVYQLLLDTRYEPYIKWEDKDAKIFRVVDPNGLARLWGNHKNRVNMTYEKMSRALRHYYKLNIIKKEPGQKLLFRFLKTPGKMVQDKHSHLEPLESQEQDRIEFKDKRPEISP
To be noted: protein: recombinant; tags: N-terminal GST; dsDNA, one strand shown. In short, it runs like this:
as §1

For another assay, the target named is T11, ELF5 (Homo sapiens, UniProt Q9UKW6-2 1-255).
T11 sequence: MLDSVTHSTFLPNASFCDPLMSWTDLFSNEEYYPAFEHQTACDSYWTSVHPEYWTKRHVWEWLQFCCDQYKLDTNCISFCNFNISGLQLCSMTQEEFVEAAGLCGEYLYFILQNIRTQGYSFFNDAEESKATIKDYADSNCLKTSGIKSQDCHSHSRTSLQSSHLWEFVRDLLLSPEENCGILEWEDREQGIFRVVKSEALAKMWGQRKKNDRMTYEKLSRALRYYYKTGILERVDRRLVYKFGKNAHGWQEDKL
To be noted: protein: recombinant; tags: N-terminal GST; dsDNA, one strand shown. In short, it runs like this: as §1

The target in another assay is T12, ETV3 (Homo sapiens, UniProt P41162-2 1-143).
T12 sequence: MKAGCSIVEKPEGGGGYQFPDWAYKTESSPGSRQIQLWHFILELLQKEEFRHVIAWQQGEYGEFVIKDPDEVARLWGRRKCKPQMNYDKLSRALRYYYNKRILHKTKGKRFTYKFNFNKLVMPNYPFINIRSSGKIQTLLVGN
The following applies: protein: recombinant; tags: N-terminal GST; dsDNA, one strand shown. The method in brief:
as §1

Another assay concerns the target ETV6 (Homo sapiens, UniProt P41212 1-452). To be noted: protein: recombinant; tags: N-terminal GST; dsDNA, one strand shown. The method in brief: as §1

Sequence of CRX (O43186 whole entry): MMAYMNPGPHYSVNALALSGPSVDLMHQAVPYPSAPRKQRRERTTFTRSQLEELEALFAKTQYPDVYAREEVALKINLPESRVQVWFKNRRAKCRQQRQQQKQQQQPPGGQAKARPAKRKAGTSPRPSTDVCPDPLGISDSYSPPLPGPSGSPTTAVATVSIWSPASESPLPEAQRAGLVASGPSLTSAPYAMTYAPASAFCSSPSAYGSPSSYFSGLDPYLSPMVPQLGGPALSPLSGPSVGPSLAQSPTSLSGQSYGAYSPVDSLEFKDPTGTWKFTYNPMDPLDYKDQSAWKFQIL
Sequence of ELF4 (Q99607 whole entry): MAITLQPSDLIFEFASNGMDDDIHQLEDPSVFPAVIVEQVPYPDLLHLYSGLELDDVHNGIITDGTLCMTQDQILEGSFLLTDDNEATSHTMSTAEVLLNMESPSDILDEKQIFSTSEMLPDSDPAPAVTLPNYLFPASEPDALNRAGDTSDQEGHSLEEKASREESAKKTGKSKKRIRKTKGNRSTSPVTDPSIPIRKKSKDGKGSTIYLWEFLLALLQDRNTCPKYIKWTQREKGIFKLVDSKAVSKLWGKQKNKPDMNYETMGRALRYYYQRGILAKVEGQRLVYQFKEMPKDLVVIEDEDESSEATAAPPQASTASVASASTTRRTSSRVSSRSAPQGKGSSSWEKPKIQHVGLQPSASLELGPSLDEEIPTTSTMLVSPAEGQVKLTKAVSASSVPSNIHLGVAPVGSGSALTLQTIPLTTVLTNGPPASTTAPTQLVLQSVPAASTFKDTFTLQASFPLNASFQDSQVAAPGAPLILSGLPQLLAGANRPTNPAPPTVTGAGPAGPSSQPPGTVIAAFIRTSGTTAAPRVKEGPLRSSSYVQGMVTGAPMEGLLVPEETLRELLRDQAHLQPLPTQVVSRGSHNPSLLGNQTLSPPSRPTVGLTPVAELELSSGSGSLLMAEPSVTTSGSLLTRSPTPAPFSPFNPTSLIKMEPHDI
Sequence of ETV1 (P50549 whole entry): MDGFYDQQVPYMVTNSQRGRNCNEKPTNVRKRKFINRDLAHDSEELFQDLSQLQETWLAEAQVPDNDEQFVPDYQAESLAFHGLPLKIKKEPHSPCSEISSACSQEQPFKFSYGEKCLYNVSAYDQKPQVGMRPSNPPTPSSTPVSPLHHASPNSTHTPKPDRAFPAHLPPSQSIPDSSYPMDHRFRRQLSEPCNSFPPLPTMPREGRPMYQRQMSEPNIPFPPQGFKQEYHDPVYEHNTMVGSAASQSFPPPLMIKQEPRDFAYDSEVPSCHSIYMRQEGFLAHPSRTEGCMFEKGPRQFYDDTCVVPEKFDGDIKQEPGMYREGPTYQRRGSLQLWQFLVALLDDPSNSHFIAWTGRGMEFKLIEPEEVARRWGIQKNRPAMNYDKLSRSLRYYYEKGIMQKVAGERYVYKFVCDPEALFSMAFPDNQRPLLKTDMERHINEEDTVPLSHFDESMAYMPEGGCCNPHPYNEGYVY
Sequence of ETV6 (P41212 whole entry): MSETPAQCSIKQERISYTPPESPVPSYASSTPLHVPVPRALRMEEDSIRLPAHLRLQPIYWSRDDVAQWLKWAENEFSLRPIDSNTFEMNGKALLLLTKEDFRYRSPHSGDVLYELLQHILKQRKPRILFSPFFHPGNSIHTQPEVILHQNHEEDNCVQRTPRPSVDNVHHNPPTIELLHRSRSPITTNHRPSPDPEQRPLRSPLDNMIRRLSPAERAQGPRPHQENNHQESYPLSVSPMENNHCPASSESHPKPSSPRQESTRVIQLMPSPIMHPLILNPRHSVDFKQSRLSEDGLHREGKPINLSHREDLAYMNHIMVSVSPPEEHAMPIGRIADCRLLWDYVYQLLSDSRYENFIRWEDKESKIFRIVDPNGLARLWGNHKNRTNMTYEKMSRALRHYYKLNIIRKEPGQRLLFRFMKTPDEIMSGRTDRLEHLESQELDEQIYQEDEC
Sequence of HSF1 (Q00613 whole entry): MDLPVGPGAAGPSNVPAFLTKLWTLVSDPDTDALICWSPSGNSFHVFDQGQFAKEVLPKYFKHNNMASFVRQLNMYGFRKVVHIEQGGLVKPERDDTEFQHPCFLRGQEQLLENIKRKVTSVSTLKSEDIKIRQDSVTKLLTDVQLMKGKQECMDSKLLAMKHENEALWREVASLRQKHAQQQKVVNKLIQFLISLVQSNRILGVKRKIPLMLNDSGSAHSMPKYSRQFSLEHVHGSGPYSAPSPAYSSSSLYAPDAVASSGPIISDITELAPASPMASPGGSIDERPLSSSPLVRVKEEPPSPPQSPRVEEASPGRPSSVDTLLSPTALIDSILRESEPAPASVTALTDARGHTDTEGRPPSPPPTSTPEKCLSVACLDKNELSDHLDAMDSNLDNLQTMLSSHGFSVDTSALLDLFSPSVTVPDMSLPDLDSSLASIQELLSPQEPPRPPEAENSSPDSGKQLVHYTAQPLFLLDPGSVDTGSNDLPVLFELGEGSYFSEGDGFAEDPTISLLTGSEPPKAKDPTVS
Sequence of ETV5 (P41161 whole entry): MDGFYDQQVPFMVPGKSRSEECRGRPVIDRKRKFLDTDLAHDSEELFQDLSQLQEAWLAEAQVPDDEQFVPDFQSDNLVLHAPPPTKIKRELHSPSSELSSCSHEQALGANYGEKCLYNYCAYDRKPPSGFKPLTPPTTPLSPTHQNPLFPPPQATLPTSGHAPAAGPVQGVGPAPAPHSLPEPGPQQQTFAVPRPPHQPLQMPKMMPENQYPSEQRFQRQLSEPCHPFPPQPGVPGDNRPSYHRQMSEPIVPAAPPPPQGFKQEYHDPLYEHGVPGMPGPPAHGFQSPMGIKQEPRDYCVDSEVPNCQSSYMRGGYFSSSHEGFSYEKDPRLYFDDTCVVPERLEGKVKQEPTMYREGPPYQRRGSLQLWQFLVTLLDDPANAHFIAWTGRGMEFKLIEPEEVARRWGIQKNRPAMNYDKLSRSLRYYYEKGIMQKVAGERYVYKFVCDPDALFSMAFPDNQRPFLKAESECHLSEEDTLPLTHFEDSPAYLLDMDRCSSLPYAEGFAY

Turning to GCCTAA, the binding signal with FEV is 1.21 fold enrichment (6-mer frequency, TF over GST control); in the assay with ETV5, 1.19 fold enrichment (6-mer frequency, TF over GST control); with HSF1 it was 1.38 fold enrichment (6-mer frequency, TF over GST control); with SPIC it was 1.35 fold enrichment (6-mer frequency, TF over GST control); in the assay with ELF4 it was 1.25 fold enrichment (6-mer frequency, TF over GST control); with ELK4, 1.25 fold enrichment (6-mer frequency, TF over GST control). Besides, the binding signal in the assay with ETV2 was 1.19 fold enrichment (6-mer frequency, TF over GST control); with ELF3 it was 1.35 fold enrichment (6-mer frequency, TF over GST control); with CRX, 1.84 fold enrichment (6-mer frequency, TF over GST control); with ETV1, 1.22 fold enrichment (6-mer frequency, TF over GST control); in the assay with ERF, 1.22 fold enrichment (6-mer frequency, TF over GST control); with ETV3L it was 1.22 fold enrichment (6-mer frequency, TF over GST control). In addition, the binding signal with ETS2 was 1.31 fold enrichment (6-mer frequency, TF over GST control); in the assay with SPDEF, 1.11 fold enrichment (6-mer frequency, TF over GST control); with ETV7, 1.19 fold enrichment (6-mer frequency, TF over GST control); in the assay with ELF5, 1.18 fold enrichment (6-mer frequency, TF over GST control); in the assay with ETV3 it was 1.21 fold enrichment (6-mer frequency, TF over GST control); in the assay with ETV6, 1.13 fold enrichment (6-mer frequency, TF over GST control).
